Experiment [1] in a line: NCI Yeast Anticancer Drug Screen. Data for the rad50 strain (AID 155).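 Also: 0% = growth of vehicle-only cultures of the same strain.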 The note with it: S. cerevisiae rad50 strain growth inhibition, active compounds read high. In a few lines: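 Growth of the mutant yeast was measured after compound exposure and referenced to vehicle-treated cultures.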
Experiment [2] in a line: NCI Yeast Anticancer Drug Screen. Data for the mec2-1 strain (AID 157). To be noted: S. cerevisiae mec2-1 strain, active compounds read high. Put shortly:
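Using mec2-1 yeast: add compound, measure growth, express inhibition versus vehicle-treated cultures.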

Experiment [3] can be described thus: NCI Yeast Anticancer Drug Screen. Data for the sgs1 mgt1 strain (AID 161).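 Also: 0% = growth of cultures given vehicle only.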 The note with it: S. cerevisiae sgs1 mgt1 strain, active compounds read high. In a few lines: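 Growth of a repair-deficient yeast mutant was monitored after compound treatment and expressed as inhibition relative to vehicle-treated cultures.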
Experiment [4] is described as follows: NCI Yeast Anticancer Drug Screen. Data for the cln2 rad14 strain (AID 165).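 Also: 0% = growth equal to vehicle treated cultures.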 The note with it: S. cerevisiae cln2 rad14 strain, active compounds read high. In a few lines:
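Yeast strain cln2 rad14, bearing defects in cell cycle control and DNA repair, serves as the test system; values reflect growth inhibition compared with vehicle.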

The nature of experiment [5]: NCI Yeast Anticancer Drug Screen. Data for the bub3 strain (AID 167). To be noted: S. cerevisiae bub3 mutant strain, active compounds read high. In a few lines: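 Whole-cell yeast assay. The mutant strain was incubated with compounds, and growth inhibition was determined by comparison with vehicle-treated cells.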
Experiment [6] in a line: NCI Yeast Anticancer Drug Screen. Data for the mlh1 rad18 strain (AID 175). The note with it: S. cerevisiae mlh1 rad18 strain growth inhibition, active compounds read high. In a few lines:
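Steps: expose repair-defective yeast to compound; measure growth; express inhibition against vehicle-treated controls.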

Setting [7] is: at 5.0 µM (retest, dose inferred, filed as 0.5).
Setting [8] is: at 50.0 µM (retest, dose inferred, filed as 5.0).

Compounds without any hit were thinned out: in the full panel of roughly 79,000, 15% have a hit. Values without a mark were called inactive. Calls of active or inactive are those of the source. Rule as the data show it: active = growth inhibition above about 70%; inactive = the rest.

The record followed here is PubChem BioAssay (NCI).

As for `O=C1C=CC(=O)N1c1ccc(Cl)cc1`, the growth inhibition in experiment [1] (setting [7]) is 79% (active); in experiment [1] (setting [8]) it was 97% (active); in experiment [1] (at 50.0 µM), 91.6% (active); in experiment [2] (setting [7]) it was 79% (active); in experiment [2] (setting [8]), 99% (active); in experiment [2] (at 50.0 µM), 93.1% (active). For the same molecule, the growth inhibition was 95% (active) in experiment [3] (setting [7]); 100% (active) in experiment [3] (setting [8]); 92.8% (active) in experiment [3] (at 50.0 µM); 54% in experiment [4] (setting [7]); 101% (active) in experiment [4] (setting [8]); 84.8% (active) in experiment [4] (at 50.0 µM). In addition, the growth inhibition in experiment [5] (setting [7]) is 101% (active); in experiment [5] (setting [8]) it was 100% (active); in experiment [5] (at 50.0 µM), 92.1% (active); in experiment [6] (setting [7]), 80% (active); in experiment [6] (setting [8]) it was 99% (active); in experiment [6] (at 50.0 µM), 92% (active).

On to `Cc1[nH]nc(C(F)(F)F)c1N=NN1CCC(C(N)=O)CC1`, for which the growth inhibition in experiment [1] (setting [7]) was 49%; in experiment [1] (setting [8]), 99% (active); in experiment [1] (at 50.0 µM), 99.5% (active); in experiment [2] (setting [7]), 77% (active); in experiment [2] (setting [8]), 100% (active); in experiment [2] (at 50.0 µM), 99.5% (active). For the same molecule, the growth inhibition in experiment [3] (setting [7]) was 83% (active); in experiment [3] (setting [8]), 99% (active); in experiment [3] (at 50.0 µM) it was 99.5% (active); in experiment [4] (setting [7]) it was 36%; in experiment [4] (setting [8]) it was 99% (active); in experiment [4] (at 50.0 µM), 99.5% (active). Further, the growth inhibition is 27% in experiment [5] (setting [7]); 99% (active) in experiment [5] (setting [8]); 99.5% (active) in experiment [5] (at 50.0 µM); 75% (active) in experiment [6] (setting [7]); 99% (active) in experiment [6] (setting [8]); 99.5% (active) in experiment [6] (at 50.0 µM).

As to `NCc1ccccc1-c1c2nc(c(-c3ccccc3CN)c3ccc([nH]3)c(-c3ccccc3CN)c3nc(c(-c4ccccc4CN)c4ccc1[nH]4)C=C3)C=C2`, the growth inhibition is 41% in experiment [1] (setting [7]); 84% (active) in experiment [1] (setting [8]); 79% (active) in experiment [1] (at 50.0 µM); 34% in experiment [2] (setting [7]); 83% (active) in experiment [2] (setting [8]); 83% (active) in experiment [2] (at 50.0 µM). Moreover, the growth inhibition in experiment [3] (setting [7]) was 37%; in experiment [3] (setting [8]), 82% (active); in experiment [3] (at 50.0 µM), 86.2% (active); in experiment [4] (setting [7]), 32%; in experiment [4] (setting [8]), 66%; in experiment [4] (at 50.0 µM), 78.8% (active). Also, the growth inhibition in experiment [5] (setting [7]) was 37%; in experiment [5] (setting [8]), 90% (active); in experiment [5] (at 50.0 µM), 79.7% (active); in experiment [6] (setting [7]) it was 54%; in experiment [6] (setting [8]), 84% (active); in experiment [6] (at 50.0 µM), 76.2% (active).

Turning to `Cc1ccc(S(=O)(=O)NC2(C=O)CCC(C(C)(C)C)CC2)cc1` (stereo not given), the growth inhibition in experiment [1] (setting [7]) is 15%; in experiment [1] (setting [8]) it was 86% (active); in experiment [1] (at 50.0 µM) it was 77.7% (active); in experiment [2] (setting [7]), 20%; in experiment [2] (setting [8]), 88% (active); in experiment [2] (at 50.0 µM) it was 68.4%. Further, the growth inhibition in experiment [3] (setting [7]) is 25%; in experiment [3] (setting [8]), 84% (active); in experiment [3] (at 50.0 µM) it was 82% (active); in experiment [4] (setting [7]), 20%; in experiment [4] (setting [8]), 92% (active); in experiment [4] (at 50.0 µM), 77.5% (active). Besides, the growth inhibition in experiment [5] (setting [7]) was 19%; in experiment [5] (setting [8]) it was 88% (active); in experiment [5] (at 50.0 µM) it was 84.7% (active); in experiment [6] (setting [7]) it was 37%; in experiment [6] (setting [8]) it was 95% (active); in experiment [6] (at 50.0 µM), 81% (active).

For the molecule `Cc1cc(Br)cc(C(=O)Cl)c1O`, the growth inhibition in experiment [1] (setting [7]) is -159%; in experiment [1] (setting [8]), -90%; in experiment [1] (at 50.0 µM), 32.5%; in experiment [2] (setting [7]) it was -51%; in experiment [2] (setting [8]) it was -24%; in experiment [2] (at 50.0 µM) it was 22%. The growth inhibition was -68% in experiment [3] (setting [7]); -54% in experiment [3] (setting [8]); 30.2% in experiment [3] (at 50.0 µM); -69% in experiment [4] (setting [7]); -11% in experiment [4] (setting [8]); 28.7% in experiment [4] (at 50.0 µM). Further, the growth inhibition in experiment [5] (setting [7]) was -74%; in experiment [5] (setting [8]), -47%; in experiment [5] (at 50.0 µM), 5.9%; in experiment [6] (setting [7]), -150%; in experiment [6] (setting [8]), -67%; in experiment [6] (at 50.0 µM) it was 34.7%.

In the case of `Cc1ccc(OC/C=C/c2ccc(Cl)cc2)cc1`, the growth inhibition in experiment [1] (setting [7]) was -2%; in experiment [1] (setting [8]) it was 75% (active); in experiment [1] (at 50.0 µM), 77.2% (active); in experiment [2] (setting [7]) it was 0%; in experiment [2] (setting [8]), 88% (active); in experiment [2] (at 50.0 µM), 53.1%. In addition, the growth inhibition in experiment [3] (setting [7]) is 16%; in experiment [3] (setting [8]), 91% (active); in experiment [3] (at 50.0 µM), 85.2% (active); in experiment [4] (setting [7]), -2%; in experiment [4] (setting [8]), 84% (active); in experiment [4] (at 50.0 µM) it was 65%. Also, the growth inhibition is 2% in experiment [5] (setting [7]); 86% (active) in experiment [5] (setting [8]); 67.4% in experiment [5] (at 50.0 µM); 5% in experiment [6] (setting [7]); 90% (active) in experiment [6] (setting [8]); 85.2% (active) in experiment [6] (at 50.0 µM).

Turning to `CCCCCCCCCCNC(=O)C[n+]1cccc(C(=O)NCc2ccccc2)c1`, the growth inhibition in experiment [1] (setting [7]) is 8%; in experiment [1] (setting [8]), 99% (active); in experiment [1] (at 50.0 µM) it was 99.5% (active); in experiment [2] (setting [7]), -1%; in experiment [2] (setting [8]) it was 100% (active); in experiment [2] (at 50.0 µM), 99.7% (active). The growth inhibition is 5% in experiment [3] (setting [7]); 100% (active) in experiment [3] (setting [8]); 99.5% (active) in experiment [3] (at 50.0 µM); 14% in experiment [4] (setting [7]); 99% (active) in experiment [4] (setting [8]); 98.8% (active) in experiment [4] (at 50.0 µM). The growth inhibition in experiment [5] (setting [7]) is 8%; in experiment [5] (setting [8]) it was 99% (active); in experiment [5] (at 50.0 µM) it was 99.4% (active); in experiment [6] (setting [7]), 11%; in experiment [6] (setting [8]) it was 99% (active); in experiment [6] (at 50.0 µM) it was 99.5% (active).

Turning to `Cc1ccc(/C=N/Nc2ccc([N+](=O)[O-])cc2[N+](=O)[O-])cc1`, the growth inhibition in experiment [1] (setting [7]) is -2%; in experiment [1] (setting [8]), -4%; in experiment [1] (at 50.0 µM), 19.4%; in experiment [2] (setting [7]), -1%; in experiment [2] (setting [8]) it was -2%; in experiment [2] (at 50.0 µM) it was -8.75%. The growth inhibition in experiment [3] (setting [7]) was -3%; in experiment [3] (setting [8]) it was -3%; in experiment [3] (at 50.0 µM), 10.6%; in experiment [4] (setting [7]), -4%; in experiment [4] (setting [8]) it was -9%; in experiment [4] (at 50.0 µM) it was 20.1%. Besides, the growth inhibition is -3% in experiment [5] (setting [7]); -4% in experiment [5] (setting [8]); -9.15% in experiment [5] (at 50.0 µM); -4% in experiment [6] (setting [7]); -4% in experiment [6] (setting [8]); -3.9% in experiment [6] (at 50.0 µM).

For the molecule `CCN(CC)Cc1ccc(Nc2cc(C)nc(/N=C(\N)Nc3ccc(Cl)c(Cl)c3)n2)cc1`, the growth inhibition is 66% in experiment [1] (setting [7]); 97% (active) in experiment [1] (setting [8]); 97.3% (active) in experiment [1] (at 50.0 µM); 55% in experiment [2] (setting [7]); 98% (active) in experiment [2] (setting [8]); 95.3% (active) in experiment [2] (at 50.0 µM). The growth inhibition in experiment [3] (setting [7]) is 59%; in experiment [3] (setting [8]), 98% (active); in experiment [3] (at 50.0 µM), 98.1% (active); in experiment [4] (setting [7]) it was 11%; in experiment [4] (setting [8]), 97% (active); in experiment [4] (at 50.0 µM), 82.5% (active). In addition, the growth inhibition in experiment [5] (setting [7]) was 7%; in experiment [5] (setting [8]) it was 98% (active); in experiment [5] (at 50.0 µM), 94.2% (active); in experiment [6] (setting [7]), 55%; in experiment [6] (setting [8]), 98% (active); in experiment [6] (at 50.0 µM) it was 97.3% (active).

`c1cc(Nc2ccc(Nc3ccc(CN4CCCCC4)cc3)cc2)ccc1CN1CCCCC1`: the growth inhibition is 39% in experiment [1] (setting [7]); 98% (active) in experiment [1] (setting [8]); 81.8% (active) in experiment [1] (at 50.0 µM); 31% in experiment [2] (setting [7]); 99% (active) in experiment [2] (setting [8]); 89.8% (active) in experiment [2] (at 50.0 µM). In addition, the growth inhibition in experiment [3] (setting [7]) was 66%; in experiment [3] (setting [8]), 99% (active); in experiment [3] (at 50.0 µM), 90.9% (active); in experiment [4] (setting [7]) it was 54%; in experiment [4] (setting [8]), 99% (active); in experiment [4] (at 50.0 µM), 83.2% (active). Further, the growth inhibition is 63% in experiment [5] (setting [7]); 99% (active) in experiment [5] (setting [8]); 89.2% (active) in experiment [5] (at 50.0 µM); 36% in experiment [6] (setting [7]); 98% (active) in experiment [6] (setting [8]); 87.5% (active) in experiment [6] (at 50.0 µM).
